Test [1] in a line: resazurin metabolic signal in HepG2 cells – cell-based, resazurin fluorescence, 24 h, PK04 Diversity Set, profiling panel (AID 1172). Also: test concentration not given here. The settings on record: HepG2 viability, higher = more signal. On the technique in general: Resazurin is reduced to fluorescent resorufin, in cell work by metabolically active cells.
The nature of test [2]: budding yeast growth changes without added modifier – OD600, strain BY4716, 24 h, basal condition, primary screen (AID 1173). The settings on record: S. cerevisiae BY4716 growth, OD600, 24 h; higher = more signal, called active from +8 up or from −8 down.
A short description of test [3]: viability profiling in MM1S myeloma cells – cell-based, resazurin fluorescence, basal, 24 h, PK04 Diversity Set, profiling panel (AID 1174).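 Also: MM1S multiple myeloma cell line; test concentration not given here.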 The settings on record: higher = more signal, called active from +8 up or from −8 down.
The target in test [4] is Dihydroorotate dehydrogenase (quinone), mitochondrial (Plasmodium falciparum (isolate 3D7)) (UniProt Q08210). As to the kind of experiment: inhibition of P. falciparum DHODH – biochemical, C-terminal His tag, absorbance 600 nm, primary screen (AID 1175).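 Also: recombinant parasite enzyme with a five histidine tag at its C terminus; test concentration not given here.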 The settings on record: PfDHODH enzyme, DCIP absorbance 600 nm; higher = more signal, called active from +8 up or from −8 down.

A short description of test [5]: inhibition of PAO1 biofilm formation – strain PAO1, LB-PBS medium, absorbance 600 nm, primary screen (AID 1176). Also: test concentration not given here. The settings on record: P. aeruginosa PAO1 growth/biofilm, A600, 12 h; higher = more signal.
A short description of test [6]: growth modulation of vineyard yeast isolate – strain RM11-1a, OD600, basal, 24 h, primary screen (AID 1177).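 Also: cultures grown under basal conditions with no added stressor; test concentration not given here.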 The settings on record: S. cerevisiae RM11-1a growth, OD600, 24 h; higher = more signal, called active from +8 up or from −8 down.
Test [7] is described as follows: growth of efflux-deficient E. coli DRC39 – strain DRC39, OD650, 24 h, E. coli filamentation inducers, primary screen (AID 1178).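 Also: growth measured as culture turbidity by optical density at 650 nm; test concentration not given here.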 The settings on record: E. coli DRC39 acrAB, higher = more signal, called active from +8 up or from −8 down.
A short description of test [8]: growth of efflux-deficient E. coli DRC39 – strain DRC39, OD650, 48 h, E. coli filamentation inducers, primary screen (AID 1179).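 Also: screen aims at cell division blockers that make cells filament.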 The settings on record: E. coli DRC39 delta-acrAB growth, higher = more signal, called active from +8 up or from −8 down.
Test [9] can be described thus: viability profiling in RPMI8226 myeloma cells – cell-based, resazurin fluorescence, basal, 24 h, PK04 Diversity Set, profiling panel (AID 1180).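 Also: RPMI8826 multiple myeloma cell line at 5000 cells per well; test concentration not given here.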 The settings on record: higher = more signal.
Test [10] has as its target E3 ubiquitin-protein ligase XIAP (Homo sapiens) (UniProt P98170). As to the kind of experiment: small molecules binding XIAP protein – biophysical, small-molecule microarray, fluorescence 635 nm, primary screen (AID 1181).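 Also: score merges 667 nm emission and signal to noise over triplicate slides.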 The settings on record: higher = more signal.

Each structure is given as a SMILES string. Calls of active or inactive are those of the source. Unless noted, no rule for the calls is given here.

Dihydroorotate dehydrogenase (quinone), mitochondrial (Plasmodium falciparum (isolate 3D7)), sequence (Q08210 whole entry, looked up): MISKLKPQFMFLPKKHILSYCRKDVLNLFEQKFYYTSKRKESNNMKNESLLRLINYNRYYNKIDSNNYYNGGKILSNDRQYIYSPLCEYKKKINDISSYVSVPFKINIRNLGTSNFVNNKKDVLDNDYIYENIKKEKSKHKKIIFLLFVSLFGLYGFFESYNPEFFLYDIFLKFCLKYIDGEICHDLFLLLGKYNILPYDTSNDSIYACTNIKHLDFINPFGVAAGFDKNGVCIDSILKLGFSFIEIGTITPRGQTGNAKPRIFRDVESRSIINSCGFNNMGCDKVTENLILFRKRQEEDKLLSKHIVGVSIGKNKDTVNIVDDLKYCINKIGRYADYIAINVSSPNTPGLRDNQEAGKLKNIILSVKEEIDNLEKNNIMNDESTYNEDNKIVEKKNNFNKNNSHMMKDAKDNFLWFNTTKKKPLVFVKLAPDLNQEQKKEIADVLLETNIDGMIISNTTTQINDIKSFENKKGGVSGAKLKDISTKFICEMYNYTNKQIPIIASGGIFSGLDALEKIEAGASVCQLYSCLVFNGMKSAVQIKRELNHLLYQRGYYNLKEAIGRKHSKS
E3 ubiquitin-protein ligase XIAP (Homo sapiens), sequence (P98170 whole entry, looked up): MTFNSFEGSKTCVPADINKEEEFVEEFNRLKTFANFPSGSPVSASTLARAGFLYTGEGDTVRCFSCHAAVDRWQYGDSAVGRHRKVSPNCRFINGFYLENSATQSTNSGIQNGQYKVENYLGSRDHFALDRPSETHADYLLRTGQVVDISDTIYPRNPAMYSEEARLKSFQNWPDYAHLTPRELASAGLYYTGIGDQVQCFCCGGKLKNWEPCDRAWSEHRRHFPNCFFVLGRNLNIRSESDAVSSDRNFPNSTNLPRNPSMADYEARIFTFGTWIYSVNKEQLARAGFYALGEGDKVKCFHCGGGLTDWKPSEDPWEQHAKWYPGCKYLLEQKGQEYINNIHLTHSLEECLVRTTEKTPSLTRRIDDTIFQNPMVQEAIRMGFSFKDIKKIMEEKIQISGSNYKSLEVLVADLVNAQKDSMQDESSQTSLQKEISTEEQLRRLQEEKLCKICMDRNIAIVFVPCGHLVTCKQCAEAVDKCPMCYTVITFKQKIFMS

Take `CCCCC(=C=CC[C@@H](O)c1ccccc1OCCO)C[C@@H](O)COCc1ccccc1`: the z-score is -0.202 in test [1]; -0.984 (inactive) in test [2]; 0.12 (inactive) in test [3]; 0.0478 (inactive) in test [5]; -2.79 (inactive) in test [6]; 0.666 (inactive) in [7]. The z-score in test [8] is 0.406 (inactive); in test [9] it was 0.267. Further, the composite z-score in test [4] is -2.09 (inactive); in [10], 0.0022.
Turning to `[N-]=[N+]=NCc1ccccc1C[C@@]1(C(=O)N2CCOCC2)N=C(c2ccc(OCCCO)cc2)O[C@@H]1c1ccccc1`, the z-score is -0.932 in test [1]; -2.93 (inactive) in test [2]; -4.83 (inactive) in [3]; 0.593 (inactive) in [5]; -0.0165 (inactive) in test [6]; 0.834 (inactive) in test [7]. Also, the z-score was -0.274 (inactive) in [8] and -4.29 in test [9]. For the same molecule, the composite z-score in test [4] is 0.192 (inactive); in test [10], 0.284.
`CCOc1cc(C(O)C2C=CC3C(=O)N(C)C(=O)C3N2Nc2ccccc2)ccc1O` (stereo not given): the z-score in test [1] was -0.687; in test [2], 1.11 (inactive); in test [3], -0.328 (inactive); in [5] it was 0.807 (inactive); in test [6], 2.32 (inactive); in test [7] it was -0.501 (inactive). The z-score is -0.861 (inactive) in test [8] and -0.323 in test [9]. In addition, the composite z-score was 0.684 (inactive) in test [4] and 0.312 in test [10].
For `CCCNC(=O)[C@@H]1c2ccccc2C(=O)N(C(C)C)[C@H]1c1ccc(CO)cc1`, the z-score was 0.321 in test [1]; 0.121 (inactive) in test [2]; 0.551 (inactive) in test [3]; 0.127 (inactive) in [5]; 0.846 (inactive) in test [6]; 0.313 (inactive) in test [7]. In addition, the z-score in test [8] was 1.31 (inactive); in [9], 0.497. The composite z-score in test [4] was -0.185 (inactive); in [10], -0.237.
In the case of `C=C(C)C1CCC(C(O)C2C=CC3C(=O)N(C)C(=O)C3N2N2CCCCC2)CC1` (stereo not given), the z-score was -0.689 in test [1]; 0.08 (inactive) in [2]; -1.19 (inactive) in [3]; 0.751 (inactive) in test [5]; 1.82 (inactive) in [6]; -0.742 (inactive) in [7]. Further, the z-score in test [8] was -0.654 (inactive); in test [9] it was -0.954. For the same molecule, the values for the composite z-score in test [4] and in test [10] were 0.112 (inactive) and 0.62, respectively.
As to `CN1C(=O)C2C=CC(C(O)c3ccc(F)cc3)N(Nc3ccccc3)C2C1=O` (stereo not given), the z-score is -1.05 in test [1]; 0.544 (inactive) in test [2]; -1.24 (inactive) in test [3]; 0.944 (inactive) in test [5]; 1.38 (inactive) in test [6]; -1.03 (inactive) in test [7]. Further, the z-score in [8] was -0.894 (inactive); in [9], -1.58. Besides, the composite z-score in [4] was 0.869 (inactive); in [10], 0.0761.
`CC(C)N1CC=CC23O[C@@H]4C=CCOC(=O)[C@@H]4[C@H]2C(=O)N(CCCO)[C@@H]3C1=O` (stereo not given in full): the z-score in test [1] is -0.128; in test [2], -1.91 (inactive); in test [3] it was 1.34 (inactive); in test [5], 0.248 (inactive); in [6], -1.68 (inactive); in test [7], -0.135 (inactive). Further, the z-score in [8] was 0.2 (inactive); in test [9] it was 0.939. Also, the composite z-score in test [4] was -0.201 (inactive); in test [10] it was 0.29.
For the molecule `CC[C@H]1C2=C3C(CC[C@H]4C(OCc5ccc(F)cc5C(F)(F)F)OC[C@](C)([C@@H]34)N(C(=O)OC(C)(C)C)C2)C(COC)C1COC` (stereo not given in full), the z-score in test [1] is -0.983; in test [2] it was 0.9 (inactive); in test [3] it was -1.31 (inactive); in test [5], -0.126 (inactive); in test [6], 0.628 (inactive); in [7] it was -0.543 (inactive). For the same molecule, the figures for the z-score in test [8] and in test [9] were 0.0886 (inactive) and -0.932, respectively. The figures for the composite z-score in [4] and in [10] were -0.0058 (inactive) and -0.0838, respectively.
As to `CC(=O)c1ccc(C(O)C2C=CC3C(=O)N(c4ccccc4)C(=O)C3N2Nc2ccc(C#N)cc2)cc1` (stereo not given), the z-score in test [1] was -1.04; in test [2], -2.04 (inactive); in [3] it was -0.848 (inactive); in [5] it was 0.695 (inactive); in [6] it was -0.826 (inactive); in test [7], -0.821 (inactive). For the same molecule, the z-score is -0.433 (inactive) in test [8] and -1.84 in test [9]. Moreover, the composite z-score in test [4] is -0.946 (inactive); in test [10], -0.396.
As for `O=C1O[C@@H](c2ccccc2)[C@@H](c2ccccc2)N2[C@@H](c3ccccc3OCCO)[C@]3(C(=O)Nc4ccc(C#CCCO)cc43)[C@@H](C(=O)N3CCCCCCC3)[C@H]12`, the z-score was 0.29 in [1]; 0.355 (inactive) in test [2]; -1.91 (inactive) in [3]; 1.26 (inactive) in test [5]; 0.753 (inactive) in test [6]; -0.291 (inactive) in test [7]. In addition, the figures for the z-score in [8] and in test [9] were 0.321 (inactive) and -4.5, respectively. The composite z-score is -0.452 (inactive) in test [4] and 2.45 in test [10].
On to `C=CCOC(=O)[C@H]1[C@@H]2C(=O)O[C@@H](c3ccccc3)[C@@H](c3ccccc3)N2[C@@H](c2ccc(OCCOC(=O)[C@@H]3C[C@@H]4C(=O)N[C@@H](CCCCN(C)C)C(=O)N4[C@@H]3c3ccc(O)cc3)cc2)[C@]12C(=O)Nc1ccccc12`, for which the z-score in [1] was -2.65; in test [2], -1.48 (inactive); in [3], 0.0862 (inactive); in test [5] it was 1.07 (inactive); in test [6] it was 0.0694 (inactive); in test [7], -1.05 (inactive). Also, the z-score was -0.628 (inactive) in test [8] and 0.313 in test [9]. Also, the composite z-score in [4] is -1.52 (inactive); in test [10], -0.0172.
For the molecule `C=CCC(OC(C)=O)[C@@H]1[C@@H](N(Cc2ccc(-c3cccc(C(F)(F)F)c3)o2)C(=O)c2ccc(-c3ccccc3)cc2)c2cc(OCCCO)ccc2N1C(=O)c1ccc2ccccc2n1` (stereo not given in full), the z-score in [1] was -0.0845; in [2] it was 1.59 (inactive); in test [3] it was 0.328 (inactive); in [5], 0.857 (inactive); in test [6] it was 0.859 (inactive); in test [7] it was -0.347 (inactive). The figures for the z-score in test [8] and in test [9] were -0.302 (inactive) and -0.556, respectively. The composite z-score is -0.32 (inactive) in test [4] and -0.152 in [10].
In the case of `COCCOC(=O)N1C(=O)[C@@]2(c3cc(C#CCCO)ccc31)[C@H](c1ccccc1OCCO)N1[C@H](c3ccccc3)[C@H](c3ccccc3)OC(=O)[C@H]1[C@@H]2C(=O)Nc1nc2ccccc2s1`, the z-score was 1.03 in test [1]; 1.13 (inactive) in [2]; -0.125 (inactive) in test [3]; 2.51 (inactive) in test [5]; 1.79 (inactive) in test [6]; -0.233 (inactive) in [7]. The results for the z-score in test [8] and in test [9] were -0.324 (inactive) and -0.411, respectively. Besides, the figures for the composite z-score in [4] and in test [10] were -0.26 (inactive) and -0.115, respectively.

(Values after PubChem BioAssay.)
